Results reported in PubChem BioAssay AID488899 (Broad Institute, 2010).
Screen size: about 330,000 compounds; about 2,800 (0.85%) were called active.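 The calls were made as follows: active = mean inhibition across replicates of 60% or more, whatever share of single replicates reaches that level; inconclusive = some that reach 60%, reason not given; inactive = mean inhibition across replicates below 60%.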 The full list was thinned out, with actives kept by preference.

Experiment: inhibitors of MITF-dependent TRPM1 promoter reporter, primary screen, cell-based, SK-MEL-5, single point, luciferase (AID 488899)
Settings: SK-MEL-5 TRPM1 promoter luciferase, 24 h; at 12.5 µM; active compounds read high

SMILES | inhibition
N#Cc1nc(N)nc(N(c2ccccc2)c2ccccc2)n1 | 10.4% (inactive)
CCc1cc(-c2nnc(SCC(=O)NC3CC3)n2C)cs1 | -9% (inactive)
O=C(O)c1ccc(S(=O)(=O)c2ccccc2)s1 | 11.8% (inactive)
NC(=O)NC(CC(=O)NNC(=O)c1ccccn1)c1ccc(Cl)cc1 (configuration not stated) | -12.2% (inactive)
CC(=O)N(CC(O)CO)c1c(I)c(C(=O)NCC(O)CO)c(I)c(C(=O)NCC(O)CO)c1I (configuration not stated) | -3.11% (inactive)
CC(=O)N1CC[n+]2c(-c3ccc([N+](=O)[O-])cc3)csc21 | -4.65% (inactive)
Cc1coc2c(O)cc3c(c12)OC1(N2CCCCC2)C(=O)NCCCC31 (configuration not stated) | 77.4% (active)
O=C(OC12CC3CC(CC(C3)C1)C2)c1ccc(NCc2cc(O)ccc2O)cc1 | 66.6% (active)
COc1ccc2oc(N)nc2c1 | 7.49% (inactive)
CCOc1cc(N2CCOCC2)c(OCC)cc1NC(=O)COc1cccc(Cl)c1 | 0.482% (inactive)
CCOc1cccc2c1OC1(CCCCC1)N1N=C(c3cccnc3)CC21 (configuration not stated) | -62.4% (inactive)
NC(=O)C1CCN(C(=O)c2ccc(-c3ccccc3)cc2)CC1 | -7.15% (inactive)
CCCN(CCC)S(=O)(=O)c1ccc(C(=O)NNC(=O)c2cc(OC)c(OC)c(OC)c2)cc1 | 4.09% (inactive)
CCCCNC(=O)C(C)N(CCN(C)C)C(=O)CCCN1C(=O)NC(c2ccc(Cl)cc2)C(C(=O)OCc2ccccc2)=C1C (configuration not stated) | 91.1% (active)
CCCCCn1c(=O)c(C(=O)OCC)c(Cl)c2ccccc21 | 6.88% (inactive)
CC1=NNC(=O)C1CCC(=O)N/N=C(\C)c1ccc(Cl)cc1 (configuration not stated) | 2.4% (inactive)
CCN1CCN(C(=O)CSc2ccc(C)cc2)CC1 | -21.2% (inactive)
Cc1c(N=Nc2ccc(N(C)C)cc2)c(=O)n(-c2ccccc2)n1C | -25.6% (inactive)
CC[C@H]1CN2CCc3cc(OC)c(OC)cc3[C@@H]2C[C@@H]1C[C@H]1NCCc2cc(OC)c(OC)cc21 | 85.1% (active)

SMILES | inhibition
CCOc1ccc(N/C=C/C(=O)c2ccccc2)cc1 | 8.94% (inactive)
CCn1nnc2cc(C(=O)Nc3ccc(C(=O)OC(C)C)cc3)ccc21 | 21.6% (inactive)
COc1cc(SC)ccc1C(=O)Nc1nc(C)cs1 | 88.5% (active)
CCOc1ccc(NC(=S)N2CCC(N(C)CC3CCCO3)CC2)cc1 (configuration not stated) | -2.52% (inactive)
C/C(=N\NC(=O)c1ccoc1C)c1ccccc1O | -21.6% (inactive)
CC(C)[C@@H](NC(=O)OC(C)(C)C)C(=O)NCC1CCC(C(=O)N[C@@H](Cc2ccccc2)C(=O)O)CC1 (some centres not stated) | -3.13% (inactive)
COc1ccc(C(=O)Nc2ccccc2C(=O)N2CCN(c3ccccc3)CC2)cc1 | -1.5% (inactive)
NC(N)=Nc1nc(-c2ccccc2)c2cc(Cl)ccc2n1 | 85.2% (active)
Cc1cc(NC(=O)CN2CCCC(C)C2)n(-c2nc3ccccc3s2)n1 (configuration not stated) | 1.1% (inactive)
O=C(CN1CCc2ccccc2C1)Nc1cccc(S(=O)(=O)N2CCOCC2)c1 | 4.73% (inactive)
COc1cccc2sc(N(CCCN(C)C)C(=O)C(c3ccccc3)c3ccccc3)nc12 | 71.9% (active)
CCOC(=O)C1(Cc2ccccc2C)CCCN(S(C)(=O)=O)C1 (configuration not stated) | 0.048% (inactive)
O=C(C1CC(=O)N(C2CCCC2)C1)N1CCN(c2cccc(C(F)(F)F)c2)CC1 (configuration not stated) | 3.91% (inactive)
Cc1cc(C(=O)N/N=C/c2cc([N+](=O)[O-])cc(C)c2O)n[nH]1 | 11.2% (inactive)
Cc1n[nH]c(=O)c2c1nnn2Cc1ccc(F)cc1 | 0.048% (inactive)
CSc1ncc(Sc2ccccc2)c(C(=O)O)n1 | 5.79% (inactive)
O=C(CN1CCOc2ccccc21)N1CCC(Cc2ccccc2)CC1 | 5.49% (inactive)
CCOc1nc(NCCN2CCOCC2)nc(Nc2ccc(C)cc2)n1 | -2.25% (inactive)
O=C(O)CN1c2cccc3cccc(c23)S1(=O)=O | 13.3% (inactive)

SMILES | inhibition
COc1ccccc1-n1nnnc1S(=O)(=O)Cc1ccc(Cl)cc1 | 73.6% (active)
Cn1c(=O)c2c(nc(SCCNS(=O)(=O)c3ccccc3)n2C)n(C)c1=O | -8.94% (inactive)
O=C(O)c1ccc(Cn2cnc3c(=S)nc[nH]c32)cc1 | -0.814% (inactive)
CC12CN3CCN(CC(C3)/C1=N\NC(=O)c1ccccc1N)C2 | 9.43% (inactive)
Cc1cccc(C(=O)OC(C)CN2CCN(C)CC2)c1 (configuration not stated) | -41.9% (inactive)
COc1ccc(Nc2ncnc3ccc(Br)cc23)c(OC)c1 | 67.9% (active)
Cc1c(C)n(Cc2ccc(Cl)cc2)c2ccc(C(=O)NCCCN3CCOCC3)cc12 | 1.78% (inactive)
CCOC(=O)c1c(C)[nH]c(C(=O)NCCN2CCOCC2)c1C | 8.7% (inactive)
CC1(C)C(=O)C2(CCCCC2)C(=O)OC1c1cccs1 (configuration not stated) | 4.16% (inactive)
O=C(Cn1ccc2cc(S(=O)(=O)N3CCCC3)ccc21)NCc1ccccc1 | -7.14% (inactive)
NS(=O)(=O)c1ccccc1NC(=O)c1c(O)c2ccccc2[nH]c1=O | -57.1% (inactive)
COc1cc(OC)cc(C(=O)NNC(=O)CCOc2ccccc2OC)c1 | -4.37% (inactive)
C=CCn1c(C)cc(C2=NNC(=NCC)SC2)c1C | 98.4% (active)
O=C(COC(=O)C1CCN(S(=O)(=O)c2ccc3c(c2)OCCO3)CC1)Nc1ccccc1OC(F)F | -1.73% (inactive)
CC(C)c1cc(N=O)cc(C(C)C)c1O | -4.28% (inactive)
O=[N+]([O-])/C=C/c1ccc2c(ccn2Cc2ccccc2)c1 | 69.6% (active)
Cc1oc2c(C)c3oc(=O)c(CC(=O)N[C@@H](CC(C)C)C(=O)N[C@@H](Cc4ccccc4)C(=O)O)c(C)c3cc2c1C | 9.54% (inactive)
Cc1ccccc1N1CCN(C(=O)c2cccnc2)CC1 | 2.88% (inactive)
Cc1ccc(-n2c(O)c(C=Nc3ccc(S(=O)(=O)Nc4ncccn4)cc3)c3ccccc3c2=O)cc1C | 7.63% (inactive)
